Laboratory results published in the supplement of paper PMC6555819.

Tests used:
Assay in all cases: PBM binding z-score (relative to random genomic background probes); higher = stronger binding; sequences stand for … in GC…GCGATTGACAGCGTAGAATGAAGG
[1] = system: FXR:RXRa (NR concentration 270 nM, RXRa partner concentration 90 nM)
Procedure, shortened: (§1)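 Ligand-free nuclear receptor dimers were bound for 1 h to custom Agilent 4×180K protein-binding microarrays. Detection used antibodies against each partner (one per run). Binding z-scores rest on regression-normalized fluorescence, with random background probes as the reference.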

[2] = system: LXRa:RXRa (NR concentration 270 nM, RXRa partner concentration 90 nM)
Procedure, shortened: as §1

[3] = system: LXRa homodimer (NR concentration 270 nM)
Procedure, shortened: as §1

[4] = system: LXRb:RXRa (NR concentration 270 nM, RXRa partner concentration 90 nM)
Procedure, shortened: as §1

[5] = system: LXRb homodimer (NR concentration 270 nM)
Procedure, shortened: as §1

[6] = system: PPARa:RXRa (NR concentration 270 nM, RXRa partner concentration 90 nM)
Procedure, shortened: as §1

[7] = system: PPARg:RXRa (NR concentration 180 nM, RXRa partner concentration 90 nM)
Procedure, shortened: as §1

[8] = system: PPARg:RXRa 270nM:90nM, anti-RXR (NR concentration 270 nM, RXRa partner concentration 90 nM)
Procedure, shortened: as §1

[9] = system: PPARg:RXRa 30nM:10nM, anti-RXR (NR concentration 30 nM, RXRa partner concentration 10 nM)
Procedure, shortened: as §1

[10] = system: PPARg:RXRa 90nM:30nM, anti-RXR (NR concentration 90 nM, RXRa partner concentration 30 nM)
Procedure, shortened: as §1

[11] = system: PPARg:RXRa DBDmut IVT, anti-RXR (DBD mutation: RXRa K156A/R161A, NR concentration 270 nM, RXRa partner concentration 90 nM)
Procedure, shortened: as §1

[12] = system: PPARg:RXRa IVT, anti-PPARg (NR concentration 270 nM, RXRa partner concentration 90 nM)
Procedure, shortened: as §1

[13] = system: PPARg DBDmut:RXRa IVT, anti-PPARg (DBD mutation: PPARg1 K132A/R137A, NR concentration 270 nM, RXRa partner concentration 90 nM)
Procedure, shortened: as §1

[14] = system: PPARg DBDmut IVT, anti-PPARg (DBD mutation: PPARg1 K132A/R137A, NR concentration 270 nM)
Procedure, shortened: as §1

[15] = system: PPARg homodimer (NR concentration 180 nM)
Procedure, shortened: as §1

[16] = system: PXR:RXRa (NR concentration 270 nM, RXRa partner concentration 90 nM)
Procedure, shortened: as §1

[17] = system: PXR homodimer (NR concentration 270 nM)
Procedure, shortened: as §1

[18] = system: RARa:RXR (NR concentration 270 nM, RXRa partner concentration 90 nM)
Procedure, shortened: as §1

[19] = system: RARa homodimer (NR concentration 270 nM)
Procedure, shortened: as §1

[20] = system: RARb:RXRa (NR concentration 270 nM, RXRa partner concentration 90 nM)
Procedure, shortened: as §1

Sequence | PBM binding z-score [1] | PBM binding z-score [2] | PBM binding z-score [3] | PBM binding z-score [4] | PBM binding z-score [5] | PBM binding z-score [6] | PBM binding z-score [7] | PBM binding z-score [8] | PBM binding z-score [9] | PBM binding z-score [10] | PBM binding z-score [11] | PBM binding z-score [12] | PBM binding z-score [13] | PBM binding z-score [14] | PBM binding z-score [15] | PBM binding z-score [16] | PBM binding z-score [17] | PBM binding z-score [18] | PBM binding z-score [19] | PBM binding z-score [20]
AGTCACAGTTCATCTAGGTAACGTAAGATATGCT | 2.21 | 2.57 | 1.29 | 1.54 | 0.388 | 2.11 | 1.85 | 1.88 | 0.525 | 1.04 | 0.901 | 2.75 | 1.15 | 1.19 | 0.64 | 2.32 | 1.87 | 1.44 | 0.582 | 2.74
CCTCGGAGGACAGAAGGTAAGAGCTGTCCGCTTT | -0.304 | -0.532 | -0.965 | -1.02 | -1.17 | -0.652 | -0.402 | -0.815 | -1.03 | -0.914 | -0.432 | -0.658 | -1.58 | -1.77 | -0.354 | -0.918 | -0.487 | -0.713 | -0.583 | 0.19
CTGACTGGGGCATAAGGTTACCATAAGCCAGCCC | 0.671 | 2.05 | 0.0158 | 1.61 | -0.345 | 2.69 | 3.2 | 3.99 | 2.16 | 3.9 | 4.6 | 4.79 | 0.707 | -0.07 | 1.02 | 0.767 | -0.461 | 1.62 | -0.242 | 1.94
CCGACTGAGGCAGAAAGGTTACCATACCATCCGG | 0.495 | 0.563 | 0.0475 | 0.877 | -0.972 | 1.82 | 1.05 | 1.42 | 0.27 | 0.899 | -0.0384 | -0.0549 | -1.78 | -0.731 | 0.893 | 0.855 | -0.109 | 1.69 | 0.393 | 1.62
CCGAATGGGGCAAAGGTTACCATACTCAGTACGA | 1.99 | 1.85 | 0.278 | 2.51 | -0.456 | 4.58 | 9.1 | 7.67 | 7.02 | 7.87 | 2.16 | 4.5 | 0.22 | 0.313 | 1.22 | 2.57 | 0.114 | 3.86 | 0.85 | 2.46
TCTAGTTGGTCAAAGGTCACTCACTCGAAATGCG | 5.38 | 5.18 | 3.77 | 5.13 | 2.23 | 6.16 | 11.5 | 10 | 10.6 | 12.1 | 3.67 | 6.11 | 2.62 | 1.66 | 4.97 | 5.78 | 1.56 | 7.3 | 3.14 | 4.93
ATCTCTAGTTAACAAGTTCAGTGAAAGAGAGGAC | 0.682 | 1.12 | 0.782 | 0.883 | 1.22 | 0.724 | 0.29 | 0.54 | 0.48 | 0.596 | 0.0329 | 0.697 | 1.35 | 1.03 | 0.961 | 1.81 | 2.1 | 0.902 | 1.15 | 1.49
CGAACGGGGGCATGAGTTGATAGCAAATGCCGAT | 3.26 | 2.81 | 0.42 | 4.42 | 6.73 | 3.99 | 2.63 | 4.68 | 2.82 | 3.84 | 3.7 | 5.31 | 8.66 | 10 | 2.78 | 3.06 | 1.34 | 2.78 | 0.977 | 2.79
GCTAATAGTTGAAAGGGCAACCGAATGATTCTCG | 0.971 | 1.16 | -0.065 | 1.09 | -0.087 | 2.85 | 3.03 | 4.2 | 2.1 | 3.9 | 0.302 | 1.27 | -0.057 | -0.27 | 0.836 | 0.859 | -0.00303 | 1.61 | 0.745 | 2.21
CGAACTAGGTCAGTGACAGGACAGTGAATAGTAA | 1.32 | 0.944 | -0.268 | 0.82 | -0.44 | 3.47 | 5.73 | 4.86 | 1.66 | 4.11 | 7.42 | 7.6 | 2.57 | 0.828 | 0.785 | 0.605 | 0.0765 | 1.03 | 0.459 | 3.11
TCTAGCAGGCCAAAGGGTCACTCAAGAGGTACGG | 2.46 | 2.67 | 0.121 | 2.6 | -0.592 | 3.89 | 3.36 | 4.84 | 3.5 | 4.89 | 1.61 | 2.45 | -0.396 | -0.432 | 2.19 | 2.95 | -0.0548 | 3.89 | 0.234 | 3.74
TTACCAAGGTGAATGTCGTTGATCCCTCTGTAGA | 0.755 | 0.993 | -0.247 | 0.681 | -0.413 | 1.51 | 0.279 | 1.04 | 0.788 | 0.922 | 1.97 | 2.48 | 0.0323 | 0.0146 | 0.593 | 0.524 | -0.383 | 1.12 | 0.309 | 1.34
CAAACGAGGGCATGAGTTGATAGCAAATGCCGAT | 0.718 | 0.454 | -0.447 | 0.313 | -0.289 | 1.86 | 1.7 | 1.88 | 0.402 | 1.12 | 2.71 | 2.88 | 0.524 | -0.353 | 0.909 | 0.572 | -0.0239 | 0.752 | -0.274 | 2.24
GATACAGGGTCAAGGCCAGATTACGCGTATTGAT | 7.02 | 4.53 | 0.129 | 4.07 | 0.268 | 5.77 | 5.99 | 5.29 | 2.36 | 4.09 | 2.74 | 4.03 | 2.24 | 1.3 | 3.72 | 4.43 | 0.645 | 5.48 | 1.59 | 4.65
CAAACTAGGTCACGACAGGTCAAAGTCGAATGAC | 6.86 | 7.66 | 5.39 | 6.7 | 0.955 | 6.08 | 9.79 | 7.85 | 6.54 | 8.02 | 8.69 | 9.13 | 4.46 | 5.24 | 4.07 | 6.3 | 0.87 | 6.14 | 1.65 | 5.04
